Each structure is given as a SMILES string. Inconclusive results are not listed. Calls of active or inactive are those of the source. The calls were made as follows, unless noted: active = hit-call score of the fitted dose curve at least 0.9, where 1 is the maximum; inactive = score below 0.9.

Test [1] has as its target Paired box protein Pax-6 (Homo sapiens) (UniProt P26367). The test can be described thus: ATG_Pax6_CIS: Attagene CIS-FACTORIAL HepG2 Assay for human Paired Box 6 (PAX6) (AID 2282956). The settings on record: HepG2 CIS-FACTORIAL PAX6 reporter transcription, RNA readout; actives raise or lower the signal. The essentials:
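After twenty-four hours of chemical exposure, transfected HepG2 cells are harvested for RNA. Cis-promoter reporter transcripts are amplified, fluorescently labelled and sized by capillary electrophoresis, with gain and loss of signal scored against DMSO.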

Test [2] can be described thus: ATG_PXRE_CIS: Attagene CIS-FACTORIAL HepG2 Assay for human Pregnane X Receptor Element (PXRE) (AID 2282957). The settings on record: HepG2 Attagene CIS-FACTORIAL PXRE reporter, mRNA; actives raise or lower the signal. The procedure, abridged: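 Cells: HepG2, transiently transfected reporter units under cis promoter control. Exposure: 24 h. Detection: reporter mRNA via RT-PCR/CE fluorescence; bidirectional fitting, DMSO-referenced.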

The nature of test [3]: ATG_PPRE_CIS: Attagene CIS-FACTORIAL HepG2 Assay for human Peroxisome Proliferator-activated Response Element (PPRE) (AID 2282958). The note with it: HepG2 PPRE cis-element reporter, Attagene transcription factor profiling; actives raise or lower the signal. The essentials:
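In this cell-based multiplex, a PPRE cis element drives a reporter sequence in transiently transfected HepG2 cells. Following 24 h treatment, labeled cDNA amplicons are sized and quantified by capillary electrophoresis, with DMSO defining baseline.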

Test [4] can be described thus: ATG_RORE_CIS: Attagene CIS-FACTORIAL HepG2 Assay for human RAR-related Orphan Receptor Element (RORE) (AID 2282959). The note with it: HepG2 Attagene cis-factorial RORE reporter, mRNA; actives raise or lower the signal. The essentials:
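Endogenous factor activity at a cis response element is read as reporter transcript levels in HepG2 cells, 24 h post-dose. Transcripts are quantified by RT-PCR with capillary electrophoresis, and data fitted in both directions against DMSO.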

Test [5] can be described thus: ATG_Sox_CIS: Attagene CIS-FACTORIAL HepG2 Assay for human SRY-box transcription factor (SOX) (AID 2282960). The settings on record: HepG2 Attagene cis-factorial SOX reporter, mRNA; actives raise or lower the signal. The procedure, abridged: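 Measures mRNA induction of a SOX1-associated reporter in HepG2 after 24 h dosing. Fluorescently labelled RT-PCR fragments are separated by capillary electrophoresis, and gain or loss relative to DMSO control is fitted.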

Test [6] has as its target Transcription factor Sp1 (Homo sapiens) (UniProt P08047). The test can be described thus: ATG_Sp1_CIS: Attagene CIS-FACTORIAL HepG2 Assay for human Specificity Protein 1 (Sp1) (AID 2282961). The settings on record: HepG2 Sp1 cis-reporter transcription, actives raise or lower the signal. The essentials:
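Cells: HepG2, transiently transfected with cis-regulated multiplexed reporters. Exposure: 24 h. Detection: reporter transcripts amplified, fluorescently labeled, restriction-digested and sized by capillary electrophoresis. Analysis: bidirectional fit relative to DMSO.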

Test [7] in a line: ATG_SREBP_CIS: Attagene CIS-FACTORIAL HepG2 Assay for human Sterol Regulatory Element Binding (SREBP) (AID 2282962). The settings on record: HepG2 Attagene cis-factorial SREBP reporter, mRNA; actives raise or lower the signal. The procedure, abridged: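 Twenty-four hours after chemical dosing of transfected HepG2 cultures, reporter RNA was converted to cDNA, amplified, end-labelled with 6-FAM and resolved by capillary electrophoresis. Responses were fitted relative to DMSO.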

The target in test [8] is Signal transducer and activator of transcription 3 (Homo sapiens) (UniProt P40763). The test can be described thus: ATG_STAT3_CIS: Attagene CIS-FACTORIAL HepG2 Assay for human Signal Transducer and Activator of Transcription 3 (STAT3) (AID 2282963). The note with it: HepG2, Attagene cis-factorial STAT3 reporter transcription; actives raise or lower the signal. The procedure, abridged: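 After a 24 h compound incubation, total RNA from MRTU-transfected HepG2 cells was converted to cDNA and reporter sequences PCR-amplified, labelled and profiled by capillary electrophoresis. Gain and loss of signal were referenced to DMSO.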
Chain of Signal transducer and activator of transcription 3 (Homo sapiens) (P40763 whole entry, looked up): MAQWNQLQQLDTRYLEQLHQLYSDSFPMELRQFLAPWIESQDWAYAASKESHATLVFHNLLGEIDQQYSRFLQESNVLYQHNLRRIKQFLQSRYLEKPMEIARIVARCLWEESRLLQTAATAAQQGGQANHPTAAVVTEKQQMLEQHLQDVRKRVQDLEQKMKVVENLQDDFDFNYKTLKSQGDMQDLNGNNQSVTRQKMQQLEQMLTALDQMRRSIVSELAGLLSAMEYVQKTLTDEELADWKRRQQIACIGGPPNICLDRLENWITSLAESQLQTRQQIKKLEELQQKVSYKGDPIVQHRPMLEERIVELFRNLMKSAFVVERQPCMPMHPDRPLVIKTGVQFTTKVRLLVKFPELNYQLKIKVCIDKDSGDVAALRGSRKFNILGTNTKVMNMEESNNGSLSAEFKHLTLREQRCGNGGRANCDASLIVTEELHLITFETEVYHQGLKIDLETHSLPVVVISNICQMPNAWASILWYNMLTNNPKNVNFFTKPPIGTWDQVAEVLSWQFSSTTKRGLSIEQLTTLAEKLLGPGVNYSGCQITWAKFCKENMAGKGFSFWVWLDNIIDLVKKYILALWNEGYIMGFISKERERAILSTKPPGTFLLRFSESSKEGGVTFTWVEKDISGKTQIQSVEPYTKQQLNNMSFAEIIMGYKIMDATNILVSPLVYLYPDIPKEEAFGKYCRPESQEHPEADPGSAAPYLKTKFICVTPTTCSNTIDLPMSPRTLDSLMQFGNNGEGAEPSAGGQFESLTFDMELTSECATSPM

Test [9] is described as follows: ATG_TA_CIS: Attagene CIS-FACTORIAL HepG2 Assay for human TA Basal Promoter (AID 2282964). The note with it: HepG2 Attagene CIS-factorial TA basal promoter reporter; actives raise or lower the signal. The procedure, abridged:
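Multiplexed mRNA reporter assay, HepG2, 24 h. Reporter cDNA amplified, 6-FAM primer-extended, HpaI-cut, CE-sized; DMSO = negative control and baseline.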

The nature of test [10]: ATG_TCF_b_cat_CIS: Attagene CIS-FACTORIAL HepG2 Assay for human T-Cell-Factor with beta-catenin (TCF/b-cat) (AID 2282965). The settings on record: HepG2 TCF/beta-catenin cis-reporter transcription, actives raise or lower the signal. The procedure, abridged: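 Measured: reporter mRNA in HepG2 transiently transfected with cis-promoter reporter units, 24 h after chemical addition. Fitting was bidirectional, DMSO as negative control.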

A short description of test [11]: ATG_TAL_CIS: Attagene CIS-FACTORIAL HepG2 Assay for human TAL Basal Promoter (AID 2282966).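 Also: background control endpoint measuring basal TAL promoter reporter mRNA not a specific factor.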 The note with it: HepG2 Attagene cis-factorial TAL promoter reporter; actives raise or lower the signal. The procedure, abridged: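 RT-PCR plus capillary electrophoresis quantifies reporter mRNA induction in transiently transfected HepG2 cells after 24 h chemical treatment. DMSO serves as negative control and baseline for bidirectional fitting.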

A short description of test [12]: ATG_TGFb_CIS: Attagene CIS-FACTORIAL HepG2 Assay for human Transforming Growth Factor (TGF) (AID 2282967). The note with it: HepG2 Attagene CIS TGFb reporter, mRNA transcription; actives raise or lower the signal. The procedure, abridged: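 Transcript-level reporter readout: HepG2 transfectants, 24 h exposure, RNA to cDNA, reporter-specific PCR, fluorescent primer extension, capillary sizing against ROX standards. Gain- or loss-of-signal relative to DMSO.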

Test [13] in a line: ATG_VDRE_CIS: Attagene CIS-FACTORIAL HepG2 Assay for human Vitamin D Receptor Element (VDRE) (AID 2282968). The note with it: HepG2 VDRE cis-reporter transcription, actives raise or lower the signal. The procedure, abridged:
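In transiently transfected HepG2 liver cells, gain or loss of reporter mRNA after 24 h exposure is scored relative to DMSO, using fluorescence detection by capillary electrophoresis of RT-PCR products.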

In test [14] the target is X-box-binding protein 1 (Homo sapiens) (UniProt P17861). The test can be described thus: ATG_Xbp1_CIS: Attagene CIS-FACTORIAL HepG2 Assay for human X-box Binding Protein 1 (XBP1) (AID 2282972). The settings on record: HepG2 XBP1 cis-element reporter, Attagene multiplex; actives raise or lower the signal. The procedure, abridged: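 After a 24-hour chemical exposure of HepG2 cells carrying cis-regulated reporters, reporter mRNA levels are assessed. Quantification uses RT-PCR, 6-FAM labelling and capillary electrophoresis. Gain- or loss-of-signal is fitted against DMSO.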
Chain of X-box-binding protein 1 (Homo sapiens) (P17861 whole entry, looked up): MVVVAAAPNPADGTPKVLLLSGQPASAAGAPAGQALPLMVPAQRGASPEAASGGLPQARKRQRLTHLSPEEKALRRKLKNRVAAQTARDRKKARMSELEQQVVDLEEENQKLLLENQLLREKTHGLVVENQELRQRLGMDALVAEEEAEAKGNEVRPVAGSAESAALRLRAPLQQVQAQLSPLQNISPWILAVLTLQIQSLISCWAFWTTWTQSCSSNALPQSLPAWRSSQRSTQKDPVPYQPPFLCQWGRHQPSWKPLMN

Test [15] can be described thus: ATG_M_19_TRANS: Attagene TRANS-FACTORIAL HepG2 Assay for M19 Transcription Factor (Internal Marker) (AID 2282974; active = hit-call score of the fitted dose curve at least 0.9, where 1 is the maximum). The note with it: HepG2 Attagene TRANS-FACTORIAL M19 internal marker reporter. The essentials: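 Reporter mRNA induction was measured in transfected HepG2 cells 24 h after dosing. Endpoint fitted upward relative to DMSO and serves as a background control within the multiplexed TRANS panel.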

Test [16] deals with Nuclear receptor subfamily 1 group I member 3 (Homo sapiens) (UniProt Q14994). The test can be described thus: ATG_CAR_TRANS: Attagene TRANS-FACTORIAL HepG2 Assay for human Constitutive Androstane Receptor (CAR) (AID 2282969; active = hit-call score of the fitted dose curve at least 0.9, where 1 is the maximum;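 also: activators raise reporter mRNA above DMSO so AC50 marks induction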). The settings on record: HepG2 Attagene TRANS-FACTORIAL CAR reporter. The essentials: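 Readout is reporter mRNA induction, quantified by fluorescent primer extension and capillary electrophoresis after RT-PCR. Cells were HepG2 transiently carrying chimeric NR-Gal4 constructs with GAL4-UAS reporters, treated for 24 h; activity scored upward from DMSO.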
Chain of Nuclear receptor subfamily 1 group I member 3 (Homo sapiens) (Q14994 whole entry, looked up, the tested form may be a part): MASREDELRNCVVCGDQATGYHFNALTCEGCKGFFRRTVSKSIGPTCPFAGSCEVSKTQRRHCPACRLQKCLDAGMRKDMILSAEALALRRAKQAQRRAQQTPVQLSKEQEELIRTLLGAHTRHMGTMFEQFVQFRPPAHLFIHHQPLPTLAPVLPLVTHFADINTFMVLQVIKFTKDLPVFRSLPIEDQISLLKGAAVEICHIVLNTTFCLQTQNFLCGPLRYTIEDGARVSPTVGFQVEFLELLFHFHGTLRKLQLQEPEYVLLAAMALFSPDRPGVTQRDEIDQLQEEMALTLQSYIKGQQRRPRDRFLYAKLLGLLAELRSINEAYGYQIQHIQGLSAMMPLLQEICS

Test [17] deals with Estrogen receptor (Homo sapiens) (UniProt P03372). The test can be described thus: ATG_ERa_TRANS: Attagene TRANS-FACTORIAL HepG2 Assay for human Estrogen Receptor alpha (ERa) (AID 2282970; active = hit-call score of the fitted dose curve at least 0.9, where 1 is the maximum). The note with it: HepG2 Attagene TRANS ERa GAL4 reporter, mRNA. The essentials: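 Cells: HepG2, transiently transfected. Construct: GAL4-UAS reporter units regulated by exogenous NR-Gal4 chimeras. Time: 24 h. Detection: reporter mRNA by RT-PCR, capillary electrophoresis, fluorescence. Baseline: DMSO, upward fitting.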
Chain of Estrogen receptor (Homo sapiens) (P03372 whole entry, looked up, the tested form may be a part): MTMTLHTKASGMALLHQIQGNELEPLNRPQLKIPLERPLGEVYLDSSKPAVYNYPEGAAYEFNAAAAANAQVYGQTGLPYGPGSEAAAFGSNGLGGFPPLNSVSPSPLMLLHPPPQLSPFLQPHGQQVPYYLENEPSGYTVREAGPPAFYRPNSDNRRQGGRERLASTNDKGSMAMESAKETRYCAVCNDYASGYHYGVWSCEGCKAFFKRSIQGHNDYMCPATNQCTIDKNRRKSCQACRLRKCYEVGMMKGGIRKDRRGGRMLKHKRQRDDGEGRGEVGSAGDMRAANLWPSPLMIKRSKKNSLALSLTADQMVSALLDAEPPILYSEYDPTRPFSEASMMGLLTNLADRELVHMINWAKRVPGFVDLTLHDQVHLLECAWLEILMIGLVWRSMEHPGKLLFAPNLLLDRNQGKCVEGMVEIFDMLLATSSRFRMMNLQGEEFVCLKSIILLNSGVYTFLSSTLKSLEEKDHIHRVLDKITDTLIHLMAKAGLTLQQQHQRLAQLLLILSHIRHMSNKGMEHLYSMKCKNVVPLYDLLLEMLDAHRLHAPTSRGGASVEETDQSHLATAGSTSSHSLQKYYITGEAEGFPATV

Test [18] deals with Androgen receptor (Homo sapiens) (UniProt P10275). The test can be described thus: ATG_AR_TRANS: Attagene TRANS-FACTORIAL HepG2 Assay for human Androgen Receptor (AR) (AID 2282973; active = hit-call score of the fitted dose curve at least 0.9, where 1 is the maximum). The note with it: HepG2 Attagene TRANS-FACTORIAL AR reporter transcription. The procedure, abridged: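 Transcriptional activity of an exogenous AR–Gal4 fusion read as GAL4-UAS reporter transcript levels in transfected human HepG2 cells after 24 h dosing. Detection via RT-PCR, 6-FAM labelling, HpaI digest and capillary electrophoresis; increase over DMSO baseline.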
Chain of Androgen receptor (Homo sapiens) (P10275 whole entry, looked up, the tested form may be a part): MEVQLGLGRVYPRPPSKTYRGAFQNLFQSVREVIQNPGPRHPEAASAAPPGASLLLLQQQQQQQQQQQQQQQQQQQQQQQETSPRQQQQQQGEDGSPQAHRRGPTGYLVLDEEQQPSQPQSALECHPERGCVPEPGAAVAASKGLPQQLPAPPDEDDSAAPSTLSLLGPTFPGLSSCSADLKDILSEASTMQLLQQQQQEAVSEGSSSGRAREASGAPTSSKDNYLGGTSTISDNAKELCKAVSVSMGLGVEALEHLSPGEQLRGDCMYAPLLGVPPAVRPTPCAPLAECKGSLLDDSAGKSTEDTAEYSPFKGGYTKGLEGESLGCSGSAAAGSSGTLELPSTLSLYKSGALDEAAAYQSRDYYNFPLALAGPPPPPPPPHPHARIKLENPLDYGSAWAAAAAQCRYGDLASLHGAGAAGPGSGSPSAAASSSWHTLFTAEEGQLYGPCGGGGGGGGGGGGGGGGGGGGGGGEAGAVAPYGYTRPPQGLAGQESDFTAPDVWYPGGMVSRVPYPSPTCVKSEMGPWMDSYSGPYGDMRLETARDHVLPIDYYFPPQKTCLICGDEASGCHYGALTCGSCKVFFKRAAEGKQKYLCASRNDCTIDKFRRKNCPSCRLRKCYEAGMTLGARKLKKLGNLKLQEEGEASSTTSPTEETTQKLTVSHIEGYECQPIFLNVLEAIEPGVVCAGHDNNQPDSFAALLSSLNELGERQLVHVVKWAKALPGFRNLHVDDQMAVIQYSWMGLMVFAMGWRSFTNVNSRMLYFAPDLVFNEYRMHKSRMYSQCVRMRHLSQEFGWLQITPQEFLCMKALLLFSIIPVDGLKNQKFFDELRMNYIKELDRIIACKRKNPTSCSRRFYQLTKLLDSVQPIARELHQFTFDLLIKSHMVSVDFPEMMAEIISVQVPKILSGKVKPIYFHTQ

Chain of Paired box protein Pax-6 (Homo sapiens) (P26367 whole entry, looked up): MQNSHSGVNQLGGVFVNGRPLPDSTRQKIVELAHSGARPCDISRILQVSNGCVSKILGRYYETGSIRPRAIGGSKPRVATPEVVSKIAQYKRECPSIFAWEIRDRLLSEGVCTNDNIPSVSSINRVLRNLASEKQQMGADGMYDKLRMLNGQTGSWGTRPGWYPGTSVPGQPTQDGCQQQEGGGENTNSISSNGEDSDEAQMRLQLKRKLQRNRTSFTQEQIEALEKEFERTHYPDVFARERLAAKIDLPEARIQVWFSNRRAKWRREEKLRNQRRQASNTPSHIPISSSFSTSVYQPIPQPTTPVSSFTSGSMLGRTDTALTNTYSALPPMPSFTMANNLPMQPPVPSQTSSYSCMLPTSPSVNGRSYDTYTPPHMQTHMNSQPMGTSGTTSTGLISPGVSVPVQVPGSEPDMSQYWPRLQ
Chain of Transcription factor Sp1 (Homo sapiens) (P08047 whole entry, looked up): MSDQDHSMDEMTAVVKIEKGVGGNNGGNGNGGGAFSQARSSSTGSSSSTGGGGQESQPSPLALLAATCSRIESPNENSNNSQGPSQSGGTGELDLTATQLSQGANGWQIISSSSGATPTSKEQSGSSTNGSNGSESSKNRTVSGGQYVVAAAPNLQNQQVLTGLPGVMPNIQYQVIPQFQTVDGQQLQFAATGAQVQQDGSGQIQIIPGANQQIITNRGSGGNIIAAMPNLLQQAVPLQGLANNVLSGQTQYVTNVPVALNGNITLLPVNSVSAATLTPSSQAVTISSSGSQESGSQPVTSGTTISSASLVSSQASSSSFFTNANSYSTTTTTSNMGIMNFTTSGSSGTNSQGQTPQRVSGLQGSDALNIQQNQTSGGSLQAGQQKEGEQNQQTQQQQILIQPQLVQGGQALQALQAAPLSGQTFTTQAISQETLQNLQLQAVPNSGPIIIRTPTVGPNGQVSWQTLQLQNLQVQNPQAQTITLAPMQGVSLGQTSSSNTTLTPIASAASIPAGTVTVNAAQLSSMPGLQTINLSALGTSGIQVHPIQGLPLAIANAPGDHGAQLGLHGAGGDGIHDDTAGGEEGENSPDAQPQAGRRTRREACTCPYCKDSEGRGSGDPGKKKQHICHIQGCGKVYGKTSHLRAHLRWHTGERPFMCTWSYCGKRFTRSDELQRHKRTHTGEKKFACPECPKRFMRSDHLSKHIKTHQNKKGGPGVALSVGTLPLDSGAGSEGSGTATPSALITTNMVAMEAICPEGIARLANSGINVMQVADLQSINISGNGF

Turning to `COC(N)=O`, the outcome in test [1], in test [2], in [3], in test [4], in test [5] and in test [6] was inactive. For the same compound, the compound was classed as inactive in test [7], in [8], in test [9], in test [10], in test [11] and in test [12]. Also, the call in [13], in test [14] and in test [15] was inactive.
Turning to `CCCCc1ccc(O)cc1`, the compound was classed as inactive in [1], in [2], in test [3], in [4], in [5] and in test [6]. In addition, the compound was called inactive in test [7], in [8], in test [9], in [10], in test [11] and in [12]. The outcome in test [16], in test [14] and in test [15] was inactive. The AC50 (as a rule, the midpoint of the concentration-response curve, whichever way the signal moves) in test [17] was 4.66 µM (active).
For `CC(C)(C)OOC(C)(C)C`, the outcome in [1], in [2], in [3], in test [4], in test [5] and in test [6] was inactive. Also, the compound was called inactive in [7], in [8], in test [9], in test [10], in test [11] and in test [12]. In addition, the compound was called inactive in test [14] and in test [15].
As to `COP(=O)(O)OC`, the result in test [1], in test [3], in test [4], in test [6], in [7] and in test [8] was inactive. The result in test [9], in test [10], in test [11], in test [12], in test [16] and in test [17] was inactive. Also, the compound was called inactive in [14], in test [18] and in test [15]. In test [2], the AC50 was 32.8 µM (active).
On to `ClC(Cl)(Cl)c1ccccc1`, for which the outcome in test [1], in test [4], in test [6], in test [7], in test [8] and in test [9] was inactive. The call in [10], in [11], in test [12], in test [13], in test [16] and in test [14] was inactive. The AC50 in [2] is 62.9 µM (active); in [17], 45.2 µM (active).
Consider `O=P(OCC(Br)CBr)(OCC(Br)CBr)OCC(Br)CBr` (stereo not given), for which the AC50 in test [1] was 19.6 µM (active); in [2], 0.0674 µM (active); in [7], 22.9 µM (active); in test [9], 11.8 µM (active); in [14], 8.88 µM (active). For the same compound, the outcome in test [3], in [5], in test [6], in test [8], in test [10] and in test [11] was inactive. Moreover, the compound was classed as inactive in test [12], in test [17] and in [18].
As to `CCOP(=S)(OCC)SCSc1ccc(Cl)cc1`, the outcome in test [1], in test [3], in [4], in [6], in [7] and in test [8] was inactive. In addition, the outcome in test [9], in test [10], in test [11], in test [12], in [16] and in test [14] was inactive. Besides, in test [15], the outcome was inactive. Also, the AC50 in test [2] was 3 µM (active); in test [13], 5.83 µM (active); in test [17], 3.48 µM (active).

The record behind these values is PubChem BioAssay (EPA / NIEHS).
